Data on eight compounds can be found in PubChem BioAssay (NCATS).

Where “and” joins values, the source holds several entries; their conditions need not be identical. Equal entries are not always repeated. Results filed as inconclusive are left out. A number with no mark means an inactive call. Calls of active or inactive are those of the source. Calls follow the shape of the dose curve; as a rule, active = well fitted curve in the direction sought with a large enough effect; inconclusive = small, poorly fitted or top-dose-only effect, or another doubt; inactive = no such curve, though single readings can be large; an effect the other way counts as inactive or inconclusive.

A short description of assay [1]: Viability qHTS for spleen associated tyrosine kinase inhibitor (SYKi) naive MV4-11 cells (AID 1963823). Also: nearly all actives have a fitted effect of over 40% in size. The gist of the method: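 Viability of MV4-11 AML cells lacking prior SYK inhibitor exposure is scored by CellTiter-Glo luminescence following 72 hr compound incubation at 37 C, 5% CO2, seeded at 500 cells per well.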
Background: Quantitative high-throughput screening tests each substance at several concentrations.

Assay [2] is described as follows: Viability qHTS for spleen associated tyrosine kinase inhibitor (SYKi) drug resistant MV4-11 cells (AID 1963824). Also: nearly all actives have a fitted effect of over 35% in size. The gist of the method: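 SYK-inhibitor-resistant MV4-11 AML cells were seeded at 500 per well onto compound and cultured 72 hours (37 °C, 5% CO2). CellTiter-Glo was then added, and after 10 min at room temperature, luminescence gave viability.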
Assay [3] in a line: Cellular viability qHTS for adrenocortical cancer (ACC) cell line SW-13 (AID 1963989). Also: nearly all actives have a fitted effect of over 65% in size.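 As to activity (max response): cells grown in serum-free medium with ITS supplement; % is scaled to controls: 0 for no effect and ±100 for the full control effect.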 Particulars: SW-13 ACC cells viability, CellTiter-Glo, 48 h; activity (max response): stronger effect = lower value. The gist of the method: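 IC50 and maximal-response values come from four-parameter logistic fits of titration data. SW-13 cells in serum-free medium received compounds (up to 46 uM final) for 48 h before CellTiter-Glo luminescence.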

A short description of assay [4]: Cellular viability qHTS for adrenocortical cancer (ACC) cell line NCI-H295R (AID 1963990). Also: nearly all actives have a fitted effect of over 60% in size. The gist of the method:
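Adrenocortical carcinoma cells, suspended at 300 000 cells/mL in serum-free DMEM plus ITS, rested overnight before pin transfer of compound. After two days' incubation, ATP-dependent luminescence was recorded and curve-fitted.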
Potency is read from the fitted curve at half-maximal effect.

Regarding `CC(C)(O)c1coc(S(=O)(=O)NC(=O)Nc2c3c(cc4c2CCC4)CCC3)c1`, the Potency entry in assay [1], in assay [2] and in assay [4] was “inactive” in each case. Further, the activity (max response) in assay [3] was 5.8%.
Consider `CCOC(=O)[C@H](CCc1ccccc1)N[C@@H](C)C(=O)N1[C@H](C(=O)O)C[C@@H]2CCC[C@@H]21`, for which the Potency result in assay [1], in assay [2] and in assay [4] was “inactive” each time. Also, the activity (max response) in assay [3] was 3.72% and 7.5%.
In the case of `CNCC(O)c1ccc(O)c(O)c1` (configuration not stated), the Potency entry in assay [1], in assay [2] and in assay [4] was “inactive” in each case. In addition, the activity (max response) in assay [3] was 4.94%.
Turning to `O=[N+]([O-])c1ccc(O)c2ncccc12`, the Potency in assay [1] was 2.99 µM (active) and 4.68 µM (active); in assay [2] it was 7.5 µM (active) and 4.68 µM (active); in assay [3], 2.91 µM (active) and 10 µM (active); in assay [4], 411 nM (active) and 2.82 µM (active).
With `CCOc1ccc(Cc2cc([C@@H]3O[C@H](CO)[C@@H](O)[C@H](O)[C@H]3O)ccc2Cl)cc1`, the Potency entry in assay [1] and in assay [4] was “inactive” each time. The Potency in assay [2] was 18.6 µM (active). Besides, the activity (max response) in assay [3] is -2.91%.
In the case of `O=C1c2ccccc2C(=O)C1c1ccc(Br)cc1`, the Potency result in assay [1], in assay [2] and in assay [4] was “inactive” throughout. In assay [3], the activity (max response) was 7.53%.
Turning to `C=CC(=O)Nc1ccc2ncnc(Nc3cccc(Br)c3)c2c1`, the Potency in assay [1] is 2.59 µM (active); in assay [2], 2.31 µM (active); in assay [3], 1.26 µM (active); in assay [4], 4.47 µM (active).
For the compound `COc1cc([C@@H]2c3cc4c(cc3[C@@H](O[C@@H]3O[C@@H]5CO[C@@H](c6cccs6)O[C@H]5[C@H](O)[C@H]3O)[C@H]3COC(=O)[C@H]23)OCO4)cc(OC)c1O`, the Potency was 0.0742 µM (active) in assay [1], 0.0742 µM (active) in assay [2], 2.51 µM (active) in assay [3] and 7.08 µM (active) in assay [4].
